# In PubChem BioAssay (EPA / NIEHS):
# Where “and” joins values, the source holds several entries; their conditions need not be identical. Equal values may be shown once. Inconclusive results are not listed. Calls of active or inactive are those of the source. Rule for the calls: active = hit-call score of the fitted dose curve at least 0.9, where 1 is the maximum; inconclusive = response in the unintended direction; inactive = score below 0.9.
# Tests used:
# [1] = molecular target: Voltage-gated inwardly rectifying potassium channel KCNH2 (Homo sapiens) (UniProt Q12809); assay: NVS_IC_hKhERGCh: NovaScreen (NVS) Ion Channel Assay for human Potassium Channel ERG (KhERGCh) (AID 2283333)
# Outline: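 Membranes from CHO cells expressing human ERG; displacement of radioligand measured by filtration and scintillation after 0.75 h. Single-concentration duplicate screen at 25 uM, then concentration-response for actives; DMSO baseline.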
# [2] = NVS_IC_rCaBTZCHL: NovaScreen (NVS) Ion Channel Assay for Calcium Channel, Type L, Benzothiazepine Site (CaBTZCHL) (AID 2283337)
# Outline: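 Benzothiazepine-site binding was assessed in a tissue-derived, cell-free rat cortical membrane system. After 1.5 h exposure, radioactivity retained on filters was quantified by scintillation; positive and negative controls accompanied every plate.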
# [3] = molecular target: bovine Gamma-Aminobutyric Acid Type A Receptor Agonist (GABAR Agonist), GABRA1 (gene 780973) (UniProt P08219); assay: NVS_LGIC_bGABAR_Agonist: NovaScreen (NVS) Ligand-Gated Ion Channel Assay for bovine Gamma-Aminobutyric Acid Type A Receptor Agonist (GABAR Agonist) (AID 2283338)
# Outline: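 Radioligand binding to bovine cerebellar membranes in agonist format, read by filter-based scintillation counting after 1 h. Primary screen in duplicate at 25 uM, with actives followed in concentration series. Gain of signal versus DMSO.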
# [4] = tested on: guinea pig Histamine Receptor (H2), gene 100729734; assay: NVS_GPCR_gH2: NovaScreen (NVS) G Protein-Coupled Receptor Assay for guinea pig Histamine Receptor (H2) (AID 2283342)
# Outline: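 Guinea pig striatal membrane preparation with specific radioligand; bound counts measured by filtration and scintillation 1 h post-dosing, DMSO as baseline. Chemicals passing a 25 uM duplicate screen were titrated to a 50 uM maximum.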
# NCBI gene 100848466 = assay: NVS_NR_bPR: NovaScreen (NVS) Nuclear Receptor Binding Assay for bovine Progextron Receptor (PR) (AID 2283343);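 for AC50: actives lower bound radioligand signal below DMSO meaning displacement of the label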
# Outline: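 Scintillation counts of bound radioligand were read 18 hours after chemical addition to membranes extracted from bovine uterus. Displacement was scored as loss of signal relative to DMSO controls. Screening began at 25 uM in duplicate.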
# [5] = molecular target: bovine Estrogen Receptor (ER), ESR1 (gene 407238) (UniProt P49884); assay: NVS_NR_bER: NovaScreen (NVS) Nuclear Receptor Binding Assay for bovine Estrogen Receptor (ER) (AID 2283345);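 note: actives lower the bound radioligand count which means they displace the ER ligand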
# Outline: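 Cell-free radioligand binding with bovine uterine membrane extracts, read 18 hours after dosing by scintillation counting. Loss of signal versus DMSO baseline indicates displacement. Primary screen run in duplicate at 25 uM, actives followed in concentration series.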
# [6] = molecular target: chimpanzee Androgen Receptor (AR), AR (gene 747460) (UniProt O97775); assay: NVS_NR_cAR: NovaScreen (NVS) Nuclear Receptor Binding Assay for chimpanzee Androgen Receptor (AR) (AID 2283346);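 note: radioligand displacement from AR measured by scintillation counting in a cell-free assay; a loss of bound radioligand signal versus DMSO counts as binding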
# Outline: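 Radioligand binding to chimpanzee AR expressed in Sf9/Sf21 cells, cell-free, measured 72 h after dosing by lysate-based scintillation counting. Loss of signal vs DMSO; initial duplicate screen at 25 uM, actives retested in concentration series.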
# [7] = molecular target: Estrogen receptor (Homo sapiens) (UniProt P03372); assay: NVS_NR_hER: NovaScreen (NVS) Nuclear Receptor Binding Assay for human Estrogen Receptor (ER) (AID 2283348)
# Outline: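 MCF7-derived receptor extract, radiolabelled ligand, competitive displacement. Read: scintillation counts at 18 h. DMSO = negative control/baseline. Primary 25 uM duplicate; follow-up concentration–response.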
# [8] = molecular target: Estrogen receptor (Homo sapiens) (UniProt P03372); assay: OT_ER_ERaERa_1440: Odyssey Thera (OT) 24-hour HEK293T Protein-Complementation Assay for Estrogen Receptor-alpha/-alpha Homodimer (AID 2283349);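 note: hits raise fluorescence above DMSO for agonists and antagonists alike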
# Outline: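 Cells (HEK293T) carrying the fragment-tagged ERα LBD (aa 310-547) pair are treated with chemical for 24 hours. Nuclear and/or cytoplasmic fluorescence is then quantified on a laser scanning cytometer. Activity is scored as signal gain against DMSO.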
# [9] = molecular target: Estrogen receptor (Homo sapiens) (UniProt P03372); assay: OT_ER_ERaERa_0480: Odyssey Thera (OT) 8-hour HEK293T Protein-Complementation Assay for Estrogen Receptor-alpha/-alpha Homodimer (AID 2283351);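 note: rise in fluorescence from reassembled reporter fragments on ERα LBD homodimer in nucleus or whole cell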
# Outline: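 Measures ERα LBD (aa 310-547) homodimer complementation in stably transfected HEK293T at 8 h post-dose, with fluorescence intensity quantified on a laser scanning cytometer relative to DMSO controls.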
# [10] = molecular target: Estrogen receptor (Homo sapiens) + Estrogen receptor beta (Homo sapiens) (UniProt P03372+Q92731); assay: OT_ER_ERaERb_0480: Odyssey Thera (OT) 8-hour HEK293T Protein-Complementation Assay for Estrogen Receptor-alpha/-beta Heterodimer (AID 2283352)
# Outline: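 Increase in mean fluorescence intensity, measured by laser scanning plate cytometry, reported ER-alpha/ER-beta LBD complementation in HEK293T cells after 8 h chemical exposure. DMSO served as baseline; basal signal is low, punctate and cytoplasmic.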
# [11] = molecular target: rat Peripheral-type Benzodiazepine Receptor (PBR), Tspo (gene 24230) (UniProt P16257); assay: NVS_MP_rPBR: NovaScreen (NVS) Membrane Protein Assay for rat Peripheral-type Benzodiazepine Receptor (PBR) (AID 2283335)
# Outline: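 Single-concentration duplicate screening at 25 uM preceded concentration-series retesting of actives. Binding of a specific radioligand to rat kidney membrane PBR was read by filtration radiodetection after 1 h, with plate-wise positive and negative controls.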
# [12] = molecular target: Androgen Receptor/SRC-1 Co-activator, AR (gene 367) (UniProt P10275); assay: OT_AR_ARSRC1_0960: Odyssey Thera (OT) 16-hour HEK293T Protein-Complementation Assay for Androgen Receptor/SRC-1 Co-activator (AID 2283353);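 note: actives raise the signal above DMSO so potency reflects increased AR and SRC-1 complex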
# Outline: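 Sixteen-hour cell assay: Venus halves fused to AR and SRC-1 in HEK293T report binding. Images at 488/635 nm give an N/C ratio in the 488 nm channel over ≥400 cells, analysed as signal increase over DMSO.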
# [13] = molecular target: Androgen Receptor/SRC-1 Co-activator, AR (gene 367) (UniProt P10275); assay: OT_AR_ARSRC1_0480: Odyssey Thera (OT) 8-hour HEK293T Protein-Complementation Assay for Androgen Receptor/SRC-1 Co-activator (AID 2283354);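 note: hits raise the complementation signal above DMSO so AC50 marks enhancers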
# Outline: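 Split-Venus PCA, stable HEK293T, AR/SRC-1 fusions; 8 h exposure. Readout: 488nm N/C fluorescence ratio, ≥400 cells/image; fitted upward vs DMSO baseline.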
# [14] = molecular target: rat Glutamate, MK-801 Agonist Site (GluNMDA_MK801), Grin1 (gene 24408) (UniProt P35439); assay: NVS_LGIC_rGluNMDA_MK801_Agonist: NovaScreen (NVS) Ligand-Gated Ion Channel Assay for rat Glutamate, MK-801 Agonist Site (GluNMDA_MK801) (AID 2283340)
# Outline: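 Rat forebrain membrane preparation; MK-801-site radioligand binding read by filtration and scintillation after 1.5 h. Single-point 25 uM duplicate screen, followed by singleton concentration series to 50 uM max; DMSO baseline.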
# [15] = molecular target: rat Mineralocorticoid Receptor (MR), Nr3c2 (gene 25672) (UniProt P22199); assay: NVS_NR_rMR: NovaScreen (NVS) Nuclear Receptor Binding Assay for rat Mineralocorticoid Receptor (MR) (AID 2283355)
# Outline: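 Radioligand displacement, scintillation readout; tissue source adrenalectomized rat brain supernatant. Read 24 h post-dose. Screened in duplicate at 25 uM, DMSO negative control, controls on every plate; actives re-run in concentration series.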
# [16] = molecular target: rat Glycine Receptor, Strychnine-sensitive (GlyRStrySens), Glra1 (gene 25674) (UniProt P07727); assay: NVS_LGIC_rGlyRStrySens: NovaScreen (NVS) Ligand-Gated Ion Channel Assay for rat Glycine Receptor, Strychnine-sensitive (GlyRStrySens) (AID 2283341)
# Outline: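 Radioligand displacement on rat spinal cord membranes, 1 hr, filter scintillation read-out. Single-concentration duplicate screen at 25 uM; chemicals meeting threshold (e.g., 30% inhibition) rerun in concentration-response up to 50 uM. Loss of binding fitted versus DMSO.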
# bovine Estrogen Receptor (ER), ESR1 (gene 407238), sequence (P49884 whole entry, looked up): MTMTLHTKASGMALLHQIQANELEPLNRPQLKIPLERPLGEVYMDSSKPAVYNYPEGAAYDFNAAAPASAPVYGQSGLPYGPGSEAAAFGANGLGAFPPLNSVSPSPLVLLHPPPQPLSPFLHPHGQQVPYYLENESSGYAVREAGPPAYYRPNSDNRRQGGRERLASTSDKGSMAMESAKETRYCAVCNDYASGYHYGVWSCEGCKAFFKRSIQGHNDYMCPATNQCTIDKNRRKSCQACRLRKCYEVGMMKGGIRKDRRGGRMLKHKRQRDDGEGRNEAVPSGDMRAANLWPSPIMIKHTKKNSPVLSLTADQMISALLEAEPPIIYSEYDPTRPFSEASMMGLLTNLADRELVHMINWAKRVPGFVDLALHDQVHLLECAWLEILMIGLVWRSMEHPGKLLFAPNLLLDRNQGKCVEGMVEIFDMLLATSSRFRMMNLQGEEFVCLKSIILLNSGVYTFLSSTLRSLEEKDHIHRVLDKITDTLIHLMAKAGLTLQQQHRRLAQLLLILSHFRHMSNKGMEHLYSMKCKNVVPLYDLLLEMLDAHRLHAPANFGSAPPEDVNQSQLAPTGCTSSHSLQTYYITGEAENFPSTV
# chimpanzee Androgen Receptor (AR), AR (gene 747460), sequence (O97775 whole entry, looked up): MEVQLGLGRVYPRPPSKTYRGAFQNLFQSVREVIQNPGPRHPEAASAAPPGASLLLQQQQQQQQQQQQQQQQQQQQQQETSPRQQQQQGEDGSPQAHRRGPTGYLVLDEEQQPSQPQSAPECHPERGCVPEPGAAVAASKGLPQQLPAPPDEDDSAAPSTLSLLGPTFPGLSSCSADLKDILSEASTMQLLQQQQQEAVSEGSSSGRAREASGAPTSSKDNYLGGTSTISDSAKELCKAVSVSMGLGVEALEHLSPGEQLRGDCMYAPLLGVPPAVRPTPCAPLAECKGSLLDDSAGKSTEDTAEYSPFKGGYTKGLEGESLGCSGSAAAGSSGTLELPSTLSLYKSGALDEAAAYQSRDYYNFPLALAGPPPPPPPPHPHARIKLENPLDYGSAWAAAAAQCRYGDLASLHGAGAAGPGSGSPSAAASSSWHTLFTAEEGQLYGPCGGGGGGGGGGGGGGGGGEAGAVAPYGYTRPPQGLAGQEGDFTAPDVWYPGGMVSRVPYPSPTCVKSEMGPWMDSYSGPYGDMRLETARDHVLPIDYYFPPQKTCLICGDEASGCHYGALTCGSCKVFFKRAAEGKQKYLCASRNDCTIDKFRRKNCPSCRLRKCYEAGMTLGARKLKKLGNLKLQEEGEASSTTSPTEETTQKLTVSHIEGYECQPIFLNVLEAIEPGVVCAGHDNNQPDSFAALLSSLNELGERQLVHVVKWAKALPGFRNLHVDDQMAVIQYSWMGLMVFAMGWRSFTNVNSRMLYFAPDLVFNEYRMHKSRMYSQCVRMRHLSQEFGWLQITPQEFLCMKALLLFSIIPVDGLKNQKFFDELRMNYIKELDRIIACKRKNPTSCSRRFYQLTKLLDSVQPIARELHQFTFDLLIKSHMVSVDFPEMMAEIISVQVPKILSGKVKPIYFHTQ
# Estrogen receptor (Homo sapiens) + Estrogen receptor beta (Homo sapiens), sequence (P03372 whole entry, looked up, the tested form may be a part): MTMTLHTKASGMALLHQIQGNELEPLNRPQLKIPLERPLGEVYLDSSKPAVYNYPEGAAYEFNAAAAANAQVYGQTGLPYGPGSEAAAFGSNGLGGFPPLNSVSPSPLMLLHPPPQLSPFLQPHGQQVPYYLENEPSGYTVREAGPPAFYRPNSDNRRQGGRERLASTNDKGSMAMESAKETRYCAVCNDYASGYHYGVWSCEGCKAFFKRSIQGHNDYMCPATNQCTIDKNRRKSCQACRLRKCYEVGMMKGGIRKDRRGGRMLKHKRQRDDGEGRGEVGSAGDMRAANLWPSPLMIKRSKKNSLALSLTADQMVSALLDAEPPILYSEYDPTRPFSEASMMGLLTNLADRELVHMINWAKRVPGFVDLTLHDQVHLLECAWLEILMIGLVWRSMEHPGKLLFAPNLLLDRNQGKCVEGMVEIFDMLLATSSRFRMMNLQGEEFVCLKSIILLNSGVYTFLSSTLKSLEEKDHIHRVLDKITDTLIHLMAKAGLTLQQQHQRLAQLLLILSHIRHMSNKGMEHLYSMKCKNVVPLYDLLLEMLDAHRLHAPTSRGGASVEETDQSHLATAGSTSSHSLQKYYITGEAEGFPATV
# Estrogen receptor (Homo sapiens) + Estrogen receptor beta (Homo sapiens), sequence (Q92731 whole entry, looked up, the tested form may be a part): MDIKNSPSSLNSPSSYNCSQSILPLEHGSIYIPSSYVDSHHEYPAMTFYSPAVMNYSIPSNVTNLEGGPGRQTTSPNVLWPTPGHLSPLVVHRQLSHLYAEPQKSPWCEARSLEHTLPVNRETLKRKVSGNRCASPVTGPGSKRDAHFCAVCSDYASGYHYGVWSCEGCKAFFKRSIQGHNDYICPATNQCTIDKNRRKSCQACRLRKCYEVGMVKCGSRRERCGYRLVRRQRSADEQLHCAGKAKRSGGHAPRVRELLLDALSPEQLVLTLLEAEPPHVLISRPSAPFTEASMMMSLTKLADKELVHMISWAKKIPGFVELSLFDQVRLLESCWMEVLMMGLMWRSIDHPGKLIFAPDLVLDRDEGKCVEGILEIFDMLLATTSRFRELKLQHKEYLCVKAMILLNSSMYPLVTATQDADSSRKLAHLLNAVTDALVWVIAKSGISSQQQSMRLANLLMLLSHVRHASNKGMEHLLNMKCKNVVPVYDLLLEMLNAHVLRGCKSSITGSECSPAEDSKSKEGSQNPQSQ
# Estrogen receptor (Homo sapiens), sequence (P03372 whole entry, looked up, the tested form may be a part): as the sequence (P03372 whole entry, looked up, the tested form may be a part) above
# Voltage-gated inwardly rectifying potassium channel KCNH2 (Homo sapiens), sequence (Q12809 whole entry, looked up): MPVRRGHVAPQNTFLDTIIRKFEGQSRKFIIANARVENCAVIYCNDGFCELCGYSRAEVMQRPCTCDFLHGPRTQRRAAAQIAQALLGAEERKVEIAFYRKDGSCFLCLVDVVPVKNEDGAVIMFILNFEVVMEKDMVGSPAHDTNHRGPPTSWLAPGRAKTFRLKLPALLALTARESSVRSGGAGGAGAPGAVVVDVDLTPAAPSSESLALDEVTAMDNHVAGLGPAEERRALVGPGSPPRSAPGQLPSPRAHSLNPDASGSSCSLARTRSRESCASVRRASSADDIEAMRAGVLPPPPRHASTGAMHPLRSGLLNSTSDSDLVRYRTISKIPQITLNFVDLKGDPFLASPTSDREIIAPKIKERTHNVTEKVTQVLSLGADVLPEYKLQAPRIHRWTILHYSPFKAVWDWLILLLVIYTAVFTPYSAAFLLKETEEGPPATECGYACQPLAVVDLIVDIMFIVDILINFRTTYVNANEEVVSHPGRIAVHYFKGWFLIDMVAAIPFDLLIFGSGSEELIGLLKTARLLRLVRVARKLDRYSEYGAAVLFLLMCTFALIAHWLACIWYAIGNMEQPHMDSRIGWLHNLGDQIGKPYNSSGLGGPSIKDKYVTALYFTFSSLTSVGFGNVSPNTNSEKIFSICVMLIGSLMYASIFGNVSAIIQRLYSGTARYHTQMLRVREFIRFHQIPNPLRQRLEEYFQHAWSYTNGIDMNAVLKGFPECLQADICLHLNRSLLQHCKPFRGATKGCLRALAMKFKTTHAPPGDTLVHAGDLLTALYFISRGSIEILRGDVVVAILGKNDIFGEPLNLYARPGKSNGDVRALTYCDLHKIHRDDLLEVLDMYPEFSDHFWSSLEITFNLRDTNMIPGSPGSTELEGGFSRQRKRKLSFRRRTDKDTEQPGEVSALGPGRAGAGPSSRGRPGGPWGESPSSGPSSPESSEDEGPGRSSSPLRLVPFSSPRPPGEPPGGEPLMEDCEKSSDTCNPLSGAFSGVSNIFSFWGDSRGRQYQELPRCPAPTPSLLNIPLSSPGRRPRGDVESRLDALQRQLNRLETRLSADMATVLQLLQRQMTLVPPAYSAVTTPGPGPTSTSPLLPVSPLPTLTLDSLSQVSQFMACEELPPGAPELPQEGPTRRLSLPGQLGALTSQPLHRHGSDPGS
# rat Peripheral-type Benzodiazepine Receptor (PBR), Tspo (gene 24230), sequence (P16257 whole entry, looked up): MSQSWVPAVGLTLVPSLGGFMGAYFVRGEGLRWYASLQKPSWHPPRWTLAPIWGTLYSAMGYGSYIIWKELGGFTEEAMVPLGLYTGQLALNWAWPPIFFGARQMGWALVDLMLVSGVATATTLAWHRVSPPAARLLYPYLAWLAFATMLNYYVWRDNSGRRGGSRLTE
# bovine Gamma-Aminobutyric Acid Type A Receptor Agonist (GABAR Agonist), GABRA1 (gene 780973), sequence (P08219 whole entry, looked up): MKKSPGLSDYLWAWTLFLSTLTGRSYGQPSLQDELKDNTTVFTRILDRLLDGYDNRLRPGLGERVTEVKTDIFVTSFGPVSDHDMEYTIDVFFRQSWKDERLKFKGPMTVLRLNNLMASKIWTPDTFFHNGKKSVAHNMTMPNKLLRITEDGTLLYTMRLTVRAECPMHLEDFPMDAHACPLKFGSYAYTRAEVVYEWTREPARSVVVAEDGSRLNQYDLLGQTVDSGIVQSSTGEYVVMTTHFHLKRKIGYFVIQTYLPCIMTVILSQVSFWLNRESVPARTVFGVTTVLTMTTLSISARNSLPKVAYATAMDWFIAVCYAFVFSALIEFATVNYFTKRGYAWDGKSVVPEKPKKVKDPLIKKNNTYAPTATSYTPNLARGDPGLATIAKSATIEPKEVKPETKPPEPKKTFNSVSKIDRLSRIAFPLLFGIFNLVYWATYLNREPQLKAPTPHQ
smiles,measurement,setting,value
C=C(C)C(=O)[O][Sn]([CH2]CCC)([CH2]CCC)[CH2]CCC,outcome,[1],inactive
same,AC50,[2],12.8 µM (active)
same,outcome,[3],inactive
same,AC50,[4],2.23 µM (active)
same,AC50,NCBI gene 100848466,3.89 µM (active)
same,outcome,[5],inactive
same,AC50,[6],12.1 µM (active)
same,outcome,[7],inactive
same,outcome,[8],inactive
same,outcome,[9],inactive
same,outcome,[10],inactive
O=Cc1cccc(Oc2ccccc2)c1,outcome,[11],inactive
same,outcome,[2],inactive
CC(=O)[O][Hg][c]1ccccc1,AC50,[4],11.4 µM (active)
same,AC50,[6],29.1 µM (active)
same,outcome,[7],inactive
same,outcome,[8],inactive
same,outcome,[9],inactive
same,AC50,[12],1.86 µM (active)
same,AC50,[13],3.4 µM (active)
CCN1CCC2(CC1)COc1cc3c(cc12)N(C(=O)c1ccc(-c2ccc(-c4nnc(C)o4)cc2C)cc1)CC3,outcome,[1],inactive
same,AC50,[11],6.5 µM (active)
same,AC50,[2],4.16 µM (active)
same,AC50,[14],39.1 µM (active)
same,AC50,[4],11.6 µM (active)
same,AC50,[6],16.8 µM (active)
same,outcome,[8],inactive
same,AC50,[12],7.04 µM (active)
same,AC50,[13],11.7 µM (active)
Nc1cccc2ccccc12,outcome,[11],inactive
COc1cc(-c2ccc(N)c(OC)c2)ccc1N,AC50,[11],2.75 µM (active) and 2.71 µM (active)
same,AC50,[6],18.5 µM (active) and 25 µM (active)
same,outcome,[15],inactive
Clc1ccc(COC(Cn2ccnc2)c2ccc(Cl)cc2Cl)cc1 (stereo not drawn),AC50,[11],1.63 µM (active)
same,AC50,[5],0.7 µM (active)
same,AC50,[6],9.28 µM (active)
same,outcome,[8],inactive
same,outcome,[9],inactive
O=C(O)C(Cl)(Cl)Cl,outcome,[1],inactive
O=[N+]([O-])c1ccc2c3c(cccc13)CC2,AC50,[11],13.3 µM (active)
same,outcome,[5],inactive
CC(C)(C)CC(C)(C)c1ccc(O)cc1,outcome,[11],inactive
same,outcome,[15],inactive
CCCCCCCCC(=O)NCc1ccc(O)c(OC)c1,AC50,[11],6.25 µM (active)
C[C@]12CCC(=O)C[C@@H]1CC[C@@H]1[C@@H]2CC[C@]2(C)[C@@H](O)CC[C@@H]12,outcome,NCBI gene 100848466,inactive
C[C@H]1CCCC(=O)CCC/C=C/c2cc(O)cc(O)c2C(=O)O1,AC50,[11],0.346 µM (active)
same,AC50,[5],0.0119 µM (active)
same,AC50,[7],0.00245 µM (active)
same,AC50,[8],0.46 µM (active)
same,AC50,[9],0.291 µM (active)
same,AC50,[10],0.0558 µM (active)
same,outcome,[12],inactive
same,outcome,[13],inactive
CCOC(=O)/C=C(C)/C=C/C[C@@H](C)CCCC(C)C,AC50,[11],17.6 µM (active)
same,outcome,[5],inactive
same,outcome,[7],inactive
CCC(=O)C(CC(C)N(C)C)(c1ccccc1)c1ccccc1 (stereo not drawn),AC50,[2],1.16 µM (active)
same,AC50,[16],18.1 µM (active)
same,AC50,[4],4.02 µM (active)
same,outcome,[8],inactive
same,outcome,[9],inactive
same,outcome,[10],inactive
same,outcome,[12],inactive
